PubChem BioAssay (Tox21)
Records with an inconclusive call do not appear. A call without a number means that no potency is given here. Active and inactive are the calls of the source. Unless noted, the call rests on the fitted dose curve; in most records, active means well fitted curve in the direction sought with a large enough effect in the repeat runs; inconclusive means weak or mixed curves; inactive means no such curve, though single readings can be large; an effect the other way counts as inactive or inconclusive.

Assays:
[1] = qHTS assay to identify small molecule antagonists of the thyroid receptor (TR) signaling pathway (AID 743065); further: nearly all actives have a fitted effect of over 55% in size
How it was run: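 GH3.TRE-Luc rat pituitary cells (two TREs driving luciferase) were dosed with compound, then stimulated with 1 nM T3 (final) for 23.5 h at 37 C. ONE-Glo luminescence was the read-out, with CellTiter-Fluor fluorescence as the cytotoxicity counter-screen.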

[2] = system: thyroid hormone receptor (rat, GH3 cells); test: qHTS assay to identify small molecule agonists of the thyroid receptor (TR) signaling pathway (AID 743066; calls by dose curve)
[3] = target: Estrogen receptor (Homo sapiens) (UniProt P03372); test: qHTS assay to identify small molecule antagonists of the estrogen receptor alpha (ER-alpha) signaling pathway (AID 743069; active means well fitted curve in the direction sought with a large enough effect in the signal ratio in the repeat runs, not every such curve was filed as active; the % refers to the signal ratio)
How it was run: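 In this cell-based reporter format, GripTite HEK293 cells harbouring ER-alpha-UAS-bla were grown overnight with 2% charcoal-stripped FBS, dosed with DMSO-dissolved compounds, then challenged with 17beta-estradiol. After 18 hr at 37C, beta-lactamase activity was detected by FRET fluorescence.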

[4] = qHTS assay to identify small molecule antagonists of the estrogen receptor alpha (ER-alpha) signaling pathway - cell viability counter screen (AID 743074; calls by dose curve; further: nearly all actives have a fitted effect of over 45% in size)
[5] = target: Estrogen receptor (Homo sapiens) (UniProt P03372); test: qHTS assay to identify small molecule agonists of the estrogen receptor alpha (ER-alpha) signaling pathway using the BG1 cell line (AID 743079); details: BG1Luc4E2 cells, ERE-luciferase agonist, 22 h; activation: at 70.3 µM (top of the series); further: nearly all actives have a fitted effect of over 20% in size; further: potency means the concentration at half of the fitted maximal effect
[6] = qHTS assay to identify small molecule antagonists of the estrogen receptor alpha (ER-alpha) signaling pathway using the BG1 cell line (AID 743080; calls by dose curve;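 further: BG1 cells stimulated with 17beta-estradiol alongside compound; nearly all actives have a fitted effect of over 25% in size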)
How it was run: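 BG1Luc4E2, endogenous ER-alpha, 4xERE-luc; 5 d charcoal-stripped FBS, phenol red free; 24 h plating; cpd + 17beta-estradiol 21.5 h, 37 C/5% CO2; CellTiter-Fluor viability 30 min, then ONE-Glo luciferase 30 min RT.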

[7] = qHTS assay to identify small molecule antagonists of the estrogen receptor alpha (ER-alpha) signaling pathway using the BG1 cell line - cell viability counter screen (AID 743081);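 further: compound given together with 17beta-estradiol as the ER stimulus; nearly all actives have a fitted effect of over 45% in size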
Aromatase (Homo sapiens) = Aromatase (Homo sapiens) (UniProt P11511); test: qHTS assay to identify aromatase inhibitors (AID 743083); further: nearly all actives have a fitted effect of over 55% in size; further: potency means the concentration at half of the fitted maximal effect
[8] = qHTS assay to identify aromatase inhibitors - cell viability counter screen (AID 743084);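 further: cells stimulated with testosterone during compound exposure; nearly all actives have a fitted effect of over 55% in size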
[9] = qHTS assay to identify small molecule that activate the aryl hydrocarbon receptor (AhR) signaling pathway - cell viability counter screen (AID 743086);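 further: HepG2 liver cells carrying the AhR DRE luciferase reporter; nearly all actives have a fitted effect of over 45% in size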
How it was run: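 HepG2-AhR-luc (HG2L7.5c1) cells, 4000/well, treated 24 h at 37 C with compound; viability measured as CellTiter-Fluor fluorescence after 30 min in the same wells as the luciferase read.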

[10] = target: Peroxisome proliferator-activated receptor gamma (Homo sapiens) (UniProt P37231); test: qHTS assay to identify small molecule agonists of the peroxisome proliferator-activated receptor gamma (PPARg) signaling pathway (AID 743094; active means well fitted activation curve with a large enough effect in the signal ratio in the repeat runs, not every such curve was filed as active; the % refers to the signal ratio)
How it was run: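 HEK293H PPARg-bla cells, 5 h settle at 37C/5% CO2; compound (DMSO) 17 h, 37C; B/G FRET substrate 1 h RT; fluorescence intensity read-out. qHTS format.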

[11] = qHTS assay to identify small molecule antagonists of the peroxisome proliferator-activated receptor gamma (PPARg) signaling pathway - cell viability counter screen (AID 743194); further: nearly all actives have a fitted effect of over 55% in size
How it was run: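 Cytotoxicity counter screen in PPARg-bla HEK293H cells, same wells as reporter assay. Compounds plus 50 nM rosiglitazone (final) for 17 h at 37 C, then viability read by CellTiter-Glo luminescence.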

[12] = qHTS assay for small molecule agonists of the antioxidant response element (ARE) signaling pathway (AID 743202; active means well fitted activation curve with a large enough effect in the signal ratio in the repeat runs, not every such curve was filed as active; the % refers to the signal ratio; further: potency means the concentration at half of the fitted maximal effect)
How it was run: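 HepG2 ARE-bla cells; 16 h treatment at 37 C; FRET-based beta-lactamase fluorescence read after 2 h substrate incubation at room temperature.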

[13] = qHTS assay for small molecule agonists of the antioxidant response element (ARE) signaling pathway - cell viability counter screen (AID 743203; calls by dose curve; further: nearly all actives have a fitted effect of over 55% in size)
How it was run: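 Luminescence read-out (CellTiter-Glo, 30 min at room temperature) measured cell viability in the same wells as the ARE beta-lactamase reporter. HepG2 ARE-bla cells were treated with compounds for 16 hrs at 37C/5% CO2.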

[14] = qHTS assay for small molecule activators of the heat shock response signaling pathway - cell viability counter screen (AID 743209); further: nearly all actives have a fitted effect of over 50% in size
How it was run: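 HSE-bla HeLa; 1500 cells/well; overnight 37 C, 5% CO2; compound 5 h 37 C; LiveBLAzer B/G substrate 2.5 h RT; CellTiter-Glo 30 min RT; luminescence.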

[15] = qHTS assay for small molecule activators of the heat shock response signaling pathway (AID 743210; active means well fitted activation curve with a large enough effect in the signal ratio in the repeat runs, with a control signal flat, not every such curve was filed as active; the % refers to the signal ratio;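 further: HeLa cells with beta-lactamase reporter driven by heat shock elements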)
How it was run: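 Following overnight attachment, HSE-bla HeLa cells received test compounds for 5 h at 37 C; beta-lactamase activity was then detected via FRET substrate fluorescence.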

[16] = target: Estrogen receptor (Homo sapiens) (UniProt P03372); test: qHTS assay to identify small molecule agonists of the estrogen receptor alpha (ER-alpha) signaling pathway (AID 743075; calls by dose curve; further: potency means the concentration at half of the fitted maximal effect)
[17] = target: Peroxisome proliferator-activated receptor gamma (Homo sapiens) (UniProt P37231); test: qHTS assay to identify small molecule antagonists of the peroxisome proliferator-activated receptor gamma (PPARg) signaling pathway (AID 743191; calls by dose curve; further: nearly all actives have a fitted effect of over 30% in size)
How it was run: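 GeneBLAzer PPARg UAS-bla HEK293H cells, 5 h post-plating, exposed to compounds 17 h at 37C. LiveBLAzer B/G FRET substrate added for 1 h at room temperature; beta-lactamase reporter read by fluorescence intensity.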

[18] = qHTS assay to identify small molecule antagonists of the thyroid receptor (TR) signaling pathway - cell viability counter screen (AID 743064); further: nearly all actives have a fitted effect of over 50% in size; further: potency means the concentration at half of the fitted maximal effect
How it was run: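 GH3.TRE-Luc cells, 4 h pre-plating; cpd + T3 1 nM final; 37 °C 23.5 h; CellTiter-Fluor 30 min; fluorescence read.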

[19] = target: Aryl hydrocarbon receptor (Homo sapiens) (UniProt P35869); test: qHTS assay to identify small molecule that activate the aryl hydrocarbon receptor (AhR) signaling pathway (AID 743085); further: nearly all actives have a fitted effect of over 15% in size; further: potency means the concentration at half of the fitted maximal effect;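 on activation: HG2L7.5c1 human HepG2 liver cells with stably integrated DRE-driven firefly reporter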
How it was run: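 Luminescence read-out: ONE-Glo reagent, 30 min at room temperature, in HG2L7.5c1 HepG2 reporter cells treated 24 h at 37C. Viability was measured beforehand by CellTiter-Fluor fluorescence after 30 min at 37C.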

Chain of Aryl hydrocarbon receptor (Homo sapiens) (P35869 whole entry, looked up): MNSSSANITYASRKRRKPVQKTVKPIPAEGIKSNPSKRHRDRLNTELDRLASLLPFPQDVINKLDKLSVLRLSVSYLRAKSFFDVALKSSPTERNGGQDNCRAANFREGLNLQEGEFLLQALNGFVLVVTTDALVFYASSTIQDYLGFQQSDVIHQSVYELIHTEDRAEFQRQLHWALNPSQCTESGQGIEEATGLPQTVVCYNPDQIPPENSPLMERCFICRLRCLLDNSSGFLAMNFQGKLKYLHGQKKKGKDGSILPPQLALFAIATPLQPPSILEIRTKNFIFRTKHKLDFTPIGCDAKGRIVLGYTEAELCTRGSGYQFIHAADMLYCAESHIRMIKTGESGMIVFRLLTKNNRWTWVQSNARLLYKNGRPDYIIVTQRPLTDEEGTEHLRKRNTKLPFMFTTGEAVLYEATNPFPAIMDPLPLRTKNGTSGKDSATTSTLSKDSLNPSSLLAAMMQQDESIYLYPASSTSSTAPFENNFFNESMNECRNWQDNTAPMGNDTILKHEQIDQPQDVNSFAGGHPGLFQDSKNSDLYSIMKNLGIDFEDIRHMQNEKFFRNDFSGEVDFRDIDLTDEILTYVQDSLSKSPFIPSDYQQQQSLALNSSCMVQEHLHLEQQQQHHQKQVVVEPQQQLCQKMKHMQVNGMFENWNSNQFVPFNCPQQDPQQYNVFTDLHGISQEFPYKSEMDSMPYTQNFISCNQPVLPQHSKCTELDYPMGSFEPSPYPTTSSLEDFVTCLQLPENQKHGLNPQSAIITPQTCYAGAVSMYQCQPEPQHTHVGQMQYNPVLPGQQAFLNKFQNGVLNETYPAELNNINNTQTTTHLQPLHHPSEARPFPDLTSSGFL
Chain of Estrogen receptor (Homo sapiens) (P03372 whole entry, looked up): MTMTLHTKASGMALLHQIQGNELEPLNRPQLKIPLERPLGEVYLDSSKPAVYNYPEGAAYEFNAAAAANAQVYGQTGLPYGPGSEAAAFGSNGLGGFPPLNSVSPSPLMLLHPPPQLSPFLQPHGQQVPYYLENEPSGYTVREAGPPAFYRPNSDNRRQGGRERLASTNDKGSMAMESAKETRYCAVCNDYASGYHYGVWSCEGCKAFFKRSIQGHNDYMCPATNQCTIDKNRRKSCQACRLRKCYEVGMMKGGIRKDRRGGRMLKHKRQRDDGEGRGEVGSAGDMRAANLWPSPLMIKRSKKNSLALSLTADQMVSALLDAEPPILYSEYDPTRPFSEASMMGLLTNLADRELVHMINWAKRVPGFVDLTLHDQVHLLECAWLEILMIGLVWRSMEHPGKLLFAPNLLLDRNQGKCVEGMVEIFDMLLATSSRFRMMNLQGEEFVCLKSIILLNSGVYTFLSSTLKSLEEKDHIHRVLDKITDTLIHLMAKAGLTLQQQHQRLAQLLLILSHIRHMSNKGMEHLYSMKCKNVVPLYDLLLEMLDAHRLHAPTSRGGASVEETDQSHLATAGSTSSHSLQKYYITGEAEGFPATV
Chain of Aromatase (Homo sapiens) (P11511 whole entry, looked up): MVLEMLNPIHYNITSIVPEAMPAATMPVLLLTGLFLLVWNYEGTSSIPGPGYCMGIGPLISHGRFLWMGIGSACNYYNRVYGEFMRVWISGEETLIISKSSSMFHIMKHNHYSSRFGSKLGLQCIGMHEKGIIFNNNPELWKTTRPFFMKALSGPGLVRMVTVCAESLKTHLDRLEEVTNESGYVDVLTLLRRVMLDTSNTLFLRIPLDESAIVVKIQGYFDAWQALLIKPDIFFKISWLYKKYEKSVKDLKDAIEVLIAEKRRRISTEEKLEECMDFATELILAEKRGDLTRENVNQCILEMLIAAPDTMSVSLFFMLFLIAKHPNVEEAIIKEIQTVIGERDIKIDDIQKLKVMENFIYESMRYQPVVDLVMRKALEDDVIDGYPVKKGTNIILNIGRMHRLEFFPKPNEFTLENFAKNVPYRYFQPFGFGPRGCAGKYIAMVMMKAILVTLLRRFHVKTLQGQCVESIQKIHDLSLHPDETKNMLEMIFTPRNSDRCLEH
Chain of Peroxisome proliferator-activated receptor gamma (Homo sapiens) (P37231 whole entry, looked up): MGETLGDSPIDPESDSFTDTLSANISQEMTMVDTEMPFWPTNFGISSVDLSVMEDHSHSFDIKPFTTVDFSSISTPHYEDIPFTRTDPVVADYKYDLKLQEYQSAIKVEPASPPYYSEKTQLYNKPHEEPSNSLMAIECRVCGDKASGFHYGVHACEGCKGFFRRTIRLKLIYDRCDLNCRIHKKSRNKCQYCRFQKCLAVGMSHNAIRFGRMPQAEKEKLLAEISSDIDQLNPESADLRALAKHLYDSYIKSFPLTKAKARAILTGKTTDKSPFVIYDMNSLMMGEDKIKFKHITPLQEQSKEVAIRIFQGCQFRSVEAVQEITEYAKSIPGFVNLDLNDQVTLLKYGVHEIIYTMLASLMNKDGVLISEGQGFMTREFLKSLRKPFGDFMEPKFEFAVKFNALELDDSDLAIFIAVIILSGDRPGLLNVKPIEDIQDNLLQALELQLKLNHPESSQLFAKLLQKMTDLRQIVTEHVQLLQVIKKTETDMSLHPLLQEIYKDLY

Compound	Potency [1]	outcome [2]	Potency [3]	Potency [4]	Potency [5]	Potency [6]	Potency [7]	Potency (Aromatase (Homo sapiens))	Potency [8]	Potency [9]	Potency [10]	Potency [11]	Potency [12]	Potency [13]	Potency [14]	Potency [15]	Potency [16]	Potency [17]	Potency [18]	Potency [19]
CC=C(Cl)Cl	inactive	inactive	inactive	inactive	inactive	inactive	inactive	inactive	inactive	inactive	inactive	inactive	inactive	inactive	inactive	inactive	–	–	–	–
CN1CC(=O)N2[C@H](c3ccc4c(c3)OCO4)c3[nH]c4ccccc4c3C[C@@H]2C1=O	inactive	inactive	inactive	–	inactive	–	inactive	inactive	–	–	inactive	inactive	–	inactive	inactive	inactive	inactive	inactive	–	–
COC(=O)CS	–	–	inactive	inactive	inactive	inactive	inactive	inactive	inactive	inactive	inactive	inactive	inactive	inactive	–	inactive	inactive	–	inactive	inactive
O=C=Nc1ccc(Cl)c(Cl)c1	inactive	inactive	–	inactive	inactive	inactive	inactive	inactive	inactive	inactive	inactive	inactive	–	inactive	inactive	inactive	inactive	–	–	47.8 µM (active)
CCC(C)COC(C)=O (stereo unspecified)	inactive	inactive	inactive	inactive	inactive	inactive	inactive	inactive	inactive	inactive	–	inactive	inactive	inactive	–	–	inactive	–	–	–
C=C(C)CCCC(C)CCO (stereo unspecified)	inactive	inactive	inactive	inactive	inactive	inactive	inactive	inactive	inactive	inactive	inactive	inactive	–	–	inactive	inactive	inactive	–	–	inactive
CCCC(C(=O)OCCN(CC)CC)(c1ccccc1)c1ccccc1	–	–	–	inactive	inactive	inactive	–	–	–	–	inactive	inactive	–	inactive	inactive	–	inactive	–	23.7 µM (active)	inactive
Oc1ccc(Cl)c2cccnc12	–	–	–	inactive	inactive	inactive	inactive	3.35 µM (active)	–	inactive	inactive	–	23.7 µM (active)	inactive	inactive	–	inactive	–	7.5 µM (active)	11.9 µM (active)
OCCOCC#CCOCCO	inactive	inactive	inactive	inactive	inactive	inactive	inactive	inactive	inactive	inactive	inactive	inactive	inactive	inactive	inactive	inactive	inactive	inactive	–	inactive
CCOC(=O)[C@H](CCc1ccccc1)N[C@@H](C)C(=O)N(CC(=O)O)C1Cc2ccccc2C1	inactive	inactive	inactive	–	inactive	inactive	inactive	inactive	inactive	inactive	inactive	inactive	–	inactive	inactive	inactive	inactive	–	–	–
O=C1CCCCCCCCCCOCCCCO1	–	inactive	–	inactive	–	–	inactive	–	inactive	inactive	inactive	inactive	inactive	inactive	inactive	–	–	inactive	inactive	inactive
Cc1ccccc1S	inactive	inactive	inactive	inactive	inactive	inactive	inactive	inactive	inactive	inactive	inactive	inactive	–	inactive	–	–	inactive	–	–	inactive
CCCCCCCC/C=C\CCCCCCCCCCCC(=O)O	–	–	inactive	inactive	–	inactive	inactive	inactive	inactive	inactive	inactive	inactive	–	inactive	inactive	inactive	inactive	–	inactive	–
Oc1cccc(Nc2ccccc2)c1	–	inactive	–	–	25.4 µM (active)	–	–	inactive	inactive	inactive	–	inactive	–	–	inactive	inactive	57.6 µM [activator] (active)	–	inactive	inactive
O=[N+]([O-])c1ccc(Nc2ccc(Nc3ccccc3)c(S(=O)(=O)O)c2)c([N+](=O)[O-])c1	–	inactive	–	inactive	–	–	–	inactive	–	–	inactive	inactive	–	–	inactive	inactive	–	inactive	48.6 µM (active)	inactive
